# Out of some 1,400 compounds screened, about 560 (40%) were called active. So high a share suggests a set chosen from earlier hits. The list shows a part of the results. A number with no mark means an inactive call.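 The calls were made as follows: active = mean inhibition over duplicate tests at 10 µM above 50%; inactive = the rest.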
# Experiment: ASC/caspase-1 reporter retest in S. cerevisiae at one dose, specificity check for NALP1 project (AID 488857)
# Details: S. cerevisiae ASC/Caspase-1, beta-galactosidase luminescence, 24 h; at 10 µM; stronger effect = higher value
row,Structure (SMILES),inhibition
1,COc1ccc(N2CCN(CC(=O)NC(=O)NCc3ccco3)CC2)cc1,33.3%
2,CC(/C=N/NC(=O)CCn1nnc2ccccc21)=C\c1ccccc1,42.8%
3,Cc1cc(Cl)c(OCCCN2CCCCC2)c(Br)c1,24.1%
4,CCN(CC)c1ccc(/C=N/OC(C)C(=O)Nc2ccc(C)cc2)cc1 (stereo not given),53.4% (active)
5,CS(=O)(=O)N(Cc1ccccc1)c1ccc(C(=O)Nc2cccnc2)cc1,36%
6,COC(=O)N/N=C/c1ccc(-c2cccc(Cl)c2)o1,80.9% (active)
7,CCN1/C(=C/c2ccc3cc(C)ccc3[n+]2CC)Sc2ccccc21,100% (active)
8,O=C1C=CC(=O)N1CCNc1ncc(C(F)(F)F)cc1Cl,44%
9,Cc1ccc2c(Cl)c(C)c(N3CCCCC3)nc2n1,74.8% (active)
10,c1ccc2[nH]c3cc4ncnc4cc3nc2c1,46.6%
11,O=[N+]([O-])c1ccc(O)c2ncccc12,99% (active)
12,O=C(c1ccc(S(=O)(=O)c2ccccc2)cc1)N1CCCCCC1,31.9%
13,c1csc(CNc2nc3ccccc3n2CCN2CCOCC2)c1,35.6%
14,CCCc1cc(C(=O)Nc2ccc(F)cc2F)no1,46.5%
15,CCOC(=O)c1nnc(-c2ccc(C)cc2)nc1Sc1ccc(Cl)cc1,29.1%
16,C=CCNCCOc1ccc(C(C)(C)c2ccccc2)cc1,56.8% (active)
17,O=C(/C=C/c1ccccc1)/C=C/c1ccccc1,54.5% (active)
18,CC1CCCC/C1=N\Nc1ccc(S(N)(=O)=O)cc1[N+](=O)[O-] (stereo not given),25.7%
19,COc1ccccc1NC(=O)CCN1CCN(Cc2ccccc2)CC1,45.7%
20,O=C1c2ccccc2C(=O)c2c1ncn2-c1ccccc1,45.6%
21,Cc1ccc(/C(N)=N/OC(=O)c2cccs2)cc1,69.2% (active)
22,COc1cc(-c2nc(C(F)(F)F)c(OC)o2)cc(OC)c1OC,44.9%
23,O=C(COC(=O)Cc1c(F)cccc1Cl)NCCC1=CCCCC1,61.6% (active)
24,CCOC(=O)c1ccc(N2C(=O)CC(N3CCCC(C)C3)C2=O)cc1 (stereo not given),49.7%
25,O=C(CCCN1C(=O)c2ccccc2C1=O)Oc1ccc(Cl)cc1,31.9%

row,Structure (SMILES),inhibition
1,CCSc1nnc(-c2cnn(-c3ccccc3)c2-n2cccc2)n1C,34.5%
2,CC(C)NC(=O)/C(C#N)=C/c1cccc(NC(=O)c2ccccc2Cl)c1,63.5% (active)
3,CC(C)C(C(=O)O)N1C(=O)/C(=C/c2cccn2C)SC1=S (stereo not given),56.4% (active)
4,CC(=O)N1N=C(c2ccc3ccccc3c2)OC1(C)C,86.5% (active)
5,N#Cc1ccc(-c2ccc(Cl)cc2)nc1SCC(=O)c1cccc(Cl)c1,25.2%
6,Cc1cccc(N2C(=O)CC(Sc3ccccc3C(=O)O)C2=O)c1 (stereo not given),49.3%
7,CCOc1cc(CNC2CCCC2)cc(Cl)c1OCc1ccc(F)cc1,60.9% (active)
8,CC1CCN(C(=O)/C=C/c2ccc(C(C)(C)C)cc2)CC1,63.4% (active)
9,CCOC(=O)c1cc(-c2ccccc2)n(CC(=O)Nc2ccc(OC)c(OC)c2)c1C,37.5%
10,CCCCNC(=O)C(=O)N/N=C/c1cccc(Br)c1,37.1%
11,CCSc1ncc(/C=N/Nc2ccccc2)n1C,75.3% (active)
12,COc1ccc(/C=C(/C(=O)c2cccs2)N2C=CC=CC2=C(C#N)C#N)cc1,51.5% (active)
13,C(#Cc1ccc(C#CCN2CCCC2)cc1)CN1CCCC1,42.5%
14,CNC(=O)C(NC(=O)c1ccccc1)=C(C)C,38.2%
15,CCOC(=O)c1nn(-c2ccc(C)cc2)cc1C(=O)c1ccccc1,64.8% (active)
16,Cc1cccc2sc(N(CCCN(C)C)C(=O)CCS(=O)(=O)c3ccccc3)nc12,71.3% (active)
17,CCOC(=O)c1sc(NC(=O)Nc2cccc(Cl)c2)cc1C,19.4%
18,COC(=O)c1ccc(Cn2cnc3c(cnn3-c3ccc(Cl)cc3)c2=O)o1,35.1%
19,Oc1oc(-c2ccccc2)nc1C=Nc1cccc2ccccc12,32.5%
20,CN(C)c1ccc(N2C(=O)CC(Sc3ccccc3C(=O)O)C2=O)cc1 (stereo not given),59.8% (active)
21,CCOC(=O)C(C(=O)OCC)C(C(=O)OCC)N1CCOCC1 (stereo not given),53.2% (active)
22,CCN(CC1COc2ccccc2O1)S(=O)(=O)c1ccc(C)cc1 (stereo not given),43.9%
23,CCC(Cc1ccccc1)NC(=O)C1CCN(S(=O)(=O)c2c(C)noc2C)CC1 (stereo not given),28.6%
24,OCCN(CCO)c1ncnc2c1oc1ccc(Br)cc12,29.6%
25,CCC(=O)N1CCc2cc(S(=O)(=O)N3CCc4ccccc43)ccc21,37%

row,Structure (SMILES),inhibition
1,CCCCCCNc1nc(NCc2ccco2)nc(OCC)n1,56.7% (active)
2,O=C(NN1C(=O)c2cc(Br)ccc2NC1c1cc(Br)cc(Br)c1O)c1ccncc1 (stereo not given),76.2% (active)
3,COc1ccc(CN2CCNC(=O)C2CC(=O)N(Cc2nccn2C)C(C)C)c(OC)c1 (stereo not given),26.1%
4,Cn1c(SCC(=O)NC(c2ccccc2)c2ccccc2)nnc1-c1cccs1,35.6%
5,CS(=O)(=O)N1N=C(c2ccco2)CC1c1ccc(Cl)cc1 (stereo not given),27.9%
6,CCOc1cc(/C=N/NC(=O)c2nn(C)cc2Br)ccc1OCc1ccccc1Cl,26.2%
7,O=C1CSC(=S)N1c1ccc(O)cc1,98.2% (active)
8,O=[N+]([O-])c1ccc2cn(-c3ccccc3)nc2c1,41.1%
9,COc1ccc(NC(=O)c2ccc(C)cc2)c(OC)c1,36.7%
10,CCOc1nc(N2CCOCC2)nc(N2CCOCC2)n1,43.6%
11,COC(=O)c1cc(=O)n(-c2ccccc2)c(=Nc2ccccc2)s1,61.7% (active)
12,Cc1cccc(C)c1OCCNC(=O)CCC(=O)c1ccccc1,31.6%
13,O=C(/C=C/c1ccccc1)N1CCC(c2ccccc2)C1 (stereo not given),62.6% (active)
14,COC(=O)/C=C/C(=O)Nc1cccc(C(F)(F)F)c1,60.1% (active)
15,O=[N+]([O-])c1ccc(N2CCCCC2)cc1,39.5%
16,CCOc1ccc2nc(SC3CC(=O)N(c4cccc(OC)c4)C3=O)sc2c1 (stereo not given),85% (active)
17,COC1=C(Nc2ccccc2)C(=O)c2ccccc2C1=O,26.2%
18,Nc1c2c(nc3sc4c(c13)CCCCC4)CCCCC2,69% (active)
19,CC(C)COC(=O)Nc1nnc(SCc2ccccc2F)s1,47.1%
20,CCOC(=O)c1cccnc1SCC(=O)NCc1ccccc1,54.2% (active)
21,COc1ccc2cnn(-c3ccc(C)cc3)c(=O)c2c1OC,44%
22,COc1ccc(OC)c(S(=O)(=O)Nc2ccc(O)c3ccccc23)c1,28.8%
23,COc1ccccc1OCCN1CSC(=S)N(C)C1,54.5% (active)
24,COCCN=C1Sc2nc3ccc(C)cc3cc2CN1Cc1ccco1,57.1% (active)
25,CCC(C)c1ccccc1NC(=O)CN1CCN(C/C=C/c2ccccc2)CC1 (stereo not given),55% (active)

row,Structure (SMILES),inhibition
1,COc1ccccc1/C=N\N=C(\N)c1ccccn1,48.5%
2,O=C(CCl)Nc1nc(-c2ccco2)c(-c2ccco2)s1,26.5%
3,COc1ccc(-c2cn3cccnc3n2)cc1Br,78.9% (active)
4,COc1ccc2c(c1)CC/C(=C/c1ccco1)C2=O,68.5% (active)
5,NC(C(=O)O)C1CC(Cl)=NO1 (stereo not given),59.1% (active)
6,O=C(/C=C/c1c[nH]c2ccccc12)c1ccccc1,86.5% (active)
7,COc1cc(C)ccc1OCCOCCOc1ccc([N+](=O)[O-])cc1,65.2% (active)
8,CCCCNCCOCCOc1ccc(Cl)cc1Br,49%
9,O=C(Cc1ccc(-n2c(=O)[nH]c3ccccc3c2=O)cc1)N1CCN(c2ccccc2)CC1,17.4%
10,OC(CN1CCCCC1)Cn1c2ccc(Cl)cc2c2cc(Cl)ccc21 (stereo not given),49%
11,Clc1ccc(C2=NNC(=NCc3ccc4c(c3)OCO4)SC2)cc1,33.4%
12,COc1ccccc1NC1=C(N2CCCCC2)C(=O)c2ccccc2C1=O,81.7% (active)
13,CCOc1ccc(OCCSc2nc3ccccc3o2)cc1,44.1%
14,O=C(NCC1CCCO1)C(c1cccs1)N(Cc1cccs1)C(=O)Cn1nnc(-c2cccs2)n1 (stereo not given),39.1%
15,O=C(NC(CO)Cc1ccc([N+](=O)[O-])cc1)C(Cl)Cl (stereo not given),34.8%
16,CC[n+]1c(/C=C2\Sc3ccccc3N2C)ccc2cccc(C)c21,98.1% (active)
17,Cc1cc(Cl)c(OCCCCN2CCOCC2)c(Br)c1,30.6%
18,C(=C\c1nc(N2CCCCCC2)c2ccccc2n1)/c1ccccc1,85.2% (active)
19,C=C(C)C1Cc2c(C)nn(-c3ccccn3)c2C1 (stereo not given),36.1%
20,CCOc1cccc(N2C(=O)CC(N3CCN(c4ccc(S(=O)(=O)CC)cc4)CC3)C2=O)c1 (stereo not given),34.4%
21,O=C(CCNC(=O)c1ccccc1Cl)Nc1ccc2c(c1)OCO2,34.6%
22,CCOc1ccccc1C(=O)OCC(=O)Nc1ccc(N2CCCCC2)cc1,67.3% (active)
23,CC(NC(=O)c1ccc(F)cc1)C(=O)NC1=NCCS1 (stereo not given),38.4%
24,Cc1ccc(C(=O)/C=C/c2cn(CC(O)CN3CCOCC3)c3ccccc23)cc1 (stereo not given),52.7% (active)
25,O=C(NCCc1csc(-c2ccccc2)n1)c1ccc(Br)o1,62.4% (active)

# Reference: PubChem BioAssay AID488857 (Sanford-Burnham Center for Chemical Genomics, 2010)
